Assay results as given in PubChem BioAssay (NCATS).
Inconclusive results are not listed. Values without a mark were called inactive. Calls of active or inactive are those of the source. Calls come from the whole dose curve; as a rule, active = well fitted cell-killing curve with a large enough effect; inconclusive = small, poorly fitted or top-dose-only effect, or effect the other way; inactive = flat fitted curve, though single readings scatter.

test: UWB1.289-WTBRCA1 Cancer Cell Toxicity qHTS against the NCATS CANVASS Library (AID 1347354); conditions: UWB1.289-WTBRCA1 viability, CellTiter-Glo luminescence, 72 h; series mostly up to 38.3 µM; activity change, negative = cytotoxicity: at the top concentration
From the text: Natural products and their derivatives continue to be wellsprings of nascent therapeutic potential. However, many laboratories have limited resources for biological evaluation, leaving their previously isolated or synthesized compounds largely or completely untested. To address this issue, the Canvass library of natural products was assembled (https://tripod.nih.gov/canvass), in collaboration with academic and industry researchers, for quantitative high-throughput screening (qHTS) across a diverse set of cell-based and biochemical assays. The pure (>85% purity by liquid chromatography/mass spectrometry [LC/MS]) Canvass library of 346 natural products were submitted by 45 academic laboratories and companies around the world. We collected pure natural products to circumvent deconvolution and structure elucidation due to time and resource limitations. The library was formatted into 1536-well plates and evaluated in 50 qHTS (in an 11-pnt concentration series) bioassays with broad scope of disease-relevant mechanisms. The resulting data set from 50 different assays was then systematically analyzed to identify overall trends and specific natural products with interesting biological activities. Reported herein are the results of each individual qHTS and their corresponding assay protocol. National Center for Advancing Translational Sciences (NCATS), Rockville, MD National Institute of Health (NIH), Bethesda, Maryland
Cancer Cell Toxicity COV-362, OV-KATE, OV-SAHO, UWB1.289, UWB1.289-WTBRCA1, HEK-293, HPAF-II, Panc-1005, SW1088, and U-118MG-screen protocol. 1. In a 1536 well, white solid bottom tissue culture plates (Corning 7494), corresponding cells (COV-362, OV-KATE, OV-SAHO, UWB1.289, UWB1.289-WTBRCA1, HEK-293, HPAF-II, Panc-1005, SW1088, or U-118MG) were dispensed in each well at a final concentration of 1000 cells / well (6uL volume) using the Multidrop Combi (Thermo Fisher Scientific) dispenser. 2. The plates were incubated for 4 hours at 37 degrees C/5% CO2/95% Rh. 3. Compounds were pin transferred (~23nL volume) via Wako Pin-tool (Wako Automation, Richmond VA) equipped with a 1536 pin head. The assay plates were treated with compounds in an 11-pnt concentration series with a final concentration range of […] to 85uM. 4. Bortezomib was used as a single dose control (0.5mM column 4, rows 1 - 32) at a final concentration of 1.9uM and as a 16pnt titration (1mM; 1:2 dilution; 16-points; n = 2; column 3, rows 1 - 32) with final concentration range of 0.1nM - 3.8uM. 5. The assay plates were incubated for 72 hours at 37 degrees C/5% CO2/95% Rh. 6. 3uL CellTiter-Glo detection reagent was then added to the plates (columns 2 - 48, rows 1 - 32) and incubated at room temperature for additional 15min. 7. Luminescence signal was acquired via the ViewLux plate reader (PerkinElmer) using a clear filter, 2 second exposure and 2x binning settings.
% is set by controls: 0 for no effect and ±100 for the full control effect; potency is the fitted concentration of half-maximal effect.

Row | SMILES | activity change, negative = cytotoxicity | Potency | outcome
1 | CC1=CC(=O)C2=C(C)C[C@H](O)[C@@H]3[C@H](OC(=O)[C@@H]3C)[C@@H]12 | 4.8% | – | –
2 | c1ccc2c3c([nH]c2c1)CNCC3 | -0.541% | – | –
3 | CCC(=O)CCCCC[C@@H]1NC(=O)[C@H]2CCCCN2C(=O)[C@H]([C@@H](C)CC)NC(=O)[C@H](Cc2cn(OC)c3ccccc23)NC1=O | – | 6.66 µM (active) | –
4 | COC(=O)C1=C2Nc3ccccc3[C@@]23CCN2CC(C(C)=O)C1C[C@H]23 (stereo partly specified) | 2.43% | – | –
5 | CC1=CC2CC[C@@H]3[C@@H](C)C[C@H](C)[C@@H](C1)N23 (stereo partly specified) | 0.322% | – | –
6 | COc1ccc2c3c([nH]c2c1)C(C)=NCC3 | -22.3% | – | –
7 | C[C@@H]1CC[C@@H](c2ccoc2)N2C[C@@]3(CC[C@@H]12)CS[C@@]1(CC[C@H]2[C@H](C)CC[C@@H](c4ccoc4)N2[C@@H]1O)C3 | – | 8.38 µM (active) | –
8 | CC[C@@H]1CN2CC[C@@]3(O)C(=Nc4cccc(OC)c43)[C@@H]2C[C@@H]1/C(=C\OC)C(=O)OC | 9.26% | – | –
9 | CNCCc1c[nH]c2ccccc12 | – | – | inactive
10 | CNCCc1ccc(O)cc1 | – | – | inactive
11 | CC(=O)N[C@H]1CCN2CCC[C@H]12 | – | – | inactive [at 85.4 µM]
12 | C=C1[C@@H](C)[C@H]2[C@H](Cc3ccccc3)NC(=O)[C@]23OC(=O)/C=C/[C@H](O)CCC[C@@H](C)C/C=C/[C@H]3[C@@H]1O | – | 13.3 µM (active) | –
13 | COc1ccc2c(c1)[nH]c1c(C)nccc12 | 5.68% [at 76 µM] | – | –
14 | CN(C)Cc1c[nH]c2ccccc12 | – | – | inactive
15 | C/C=C1/CN2CC[C@]34C(=Nc5ccccc53)[C@@H]2C[C@@H]1[C@H]4C(=O)OC | – | – | inactive [at 76 µM]
16 | CC=C1CN(C=O)[C@H]2C[C@@H]1[C@@H](C(=O)OC)[C@@]13CCOC21Nc1ccccc13 (stereo partly specified) | 2.61% | – | –

Row | SMILES | activity change, negative = cytotoxicity | Potency | outcome
17 | NCCc1ccccc1 | – | – | inactive
18 | O=C(c1ccccc1O)c1[nH]c(Cl)c(Cl)c1-n1c(C(=O)c2ccccc2O)cc(Cl)c1Cl | – | 13.3 µM (active) | –
19 | CCN1C[C@]2(C)CC[C@H](O)[C@]34C1C(C[C@H]23)[C@@]12CC[C@H](CC14)[C@](O)(COC(=O)c1ccc(OC)c(OC)c1)[C@H]2O (stereo partly specified) | 12.1% | – | –
20 | CO[C@@H](/C=C/CC/C=C/C(=O)O)[C@@H](O)[C@H](C)[C@@H](O)/C(C)=C/[C@H](C)C(=O)CCCC1CC(=O)NC(=O)C1 | – | – | inactive
21 | CN1C(=O)[C@]23CC4C(C)(C)[C@@]5(C[C@@]41CN2CC[C@@]3(C)O)C(=O)Nc1c5ccc2c1OC=CC(C)(C)O2 (stereo partly specified) | – | – | inactive
22 | CO[C@H](c1ccccc1)[C@H]1NC(=O)C(C)NC(=O)C(C[C@@H](C)CO)N(C)C(=O)[C@@H](C(O)c2cn(C(C)(C)C3CO3)c3ccccc23)NC(=O)C(C(C)C=C(C)C)NC(=O)C(CC(C)C)N(C)C(=O)C(C(C)C)NC1=O (stereo partly specified) | -0.289% [at 22.9 µM] | – | –
23 | COc1ccc(C23Oc4cc(OC)cc(OC)c4[C@](O)([C@H](c4ccccc4)C2C(=O)NCCCCNC(=O)c2ccccc2)[C@@H]3O)cc1 (stereo partly specified) | – | – | inactive
24 | CCCCC[C@@H]1OC(=O)[C@@H](C)N(C)C(=O)[C@H](CCCCC)OC(=O)C(C)N(C)C(=O)[C@H](CCCCC)OC(=O)[C@@H](C)N(C)C(=O)[C@H](CCCCC)OC(=O)C(C)N(C)C1=O (stereo partly specified) | – | 16.7 µM (active) | –
25 | CC[N@@+]1([O-])C[C@]2(C)CC[C@@H](O)[C@@]34C5C[C@H]6CC[C@@]5(C(C[C@H]23)C41)[C@H](O)[C@@]6(O)CO (stereo partly specified) | – | – | inactive
26 | CCCC[C@@H]1CC[C@H]2CCCC(CCC)N12 (stereo partly specified) | – | – | inactive
27 | C[C@]12CC(O)C3[C@@H](CCC4C[C@@H](O)CC[C@@]43CO)[C@@]1(O)CCC2C1=CC(=O)OC1 (stereo partly specified) | 2.48% | – | –
28 | CCN1C[C@]2(C)CC[C@@H](O)[C@]34C1[C@H](C[C@H]23)C12CCC(CC14)[C@](O)(CO)[C@H]2O (stereo partly specified) | – | – | inactive
29 | CNCCc1ccccc1 | – | – | inactive
30 | CCC[C@H]1CC[C@H]2[C@H](C)CCC[C@H]2N1 | 1.4% | – | –
31 | CO[C@@H](/C=C/CC/C=C/C(=O)O)[C@@H](O)[C@H](C)/C=C(\C)[C@@H](O)[C@H](C)C(=O)CCCC1CC(=O)NC(=O)C1 | 2.71% | – | –
